# Assay results from the supplement of paper PMC8728848.
# The sample as a whole holds a higher share of the strongest signals than the screen did.
# What was measured:
# Assay in all cases: glycan array binding signal (z-score within array); higher = stronger binding
# Details in all cases: glycan notation: IUPAC condensed, linker removed; mutation: A146Q
# Fuc(a1-2)Gal(b1-4)GlcNAc = target: Fuc(a1-2)Gal(b1-4)GlcNAc
# How it was run: (§1)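 Columns mapping to the same glycan were averaged after glycan names were converted to IUPAC-condensed notation. The data come from 3228 arrays in the Consortium for Functional Glycomics database, limited to those with an available protein sequence. Binding is reported as a within-array Z-score averaged across arrays of one protein sequence and across linkers.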
# [1] = target: Fuc(a1-2)[Gal(a1-3)]Gal(b1-3)GlcNAc
# How it was run: as §1
# [2] = target: Fuc(a1-2)[Gal(a1-3)]Gal(b1-3)GlcNAc(b1-2)Man(a1-3)[Fuc(a1-2)[Gal(a1-3)]Gal(b1-3)GlcNAc(b1-2)Man(a1-6)]Man(b1-4)GlcNAc(b1-4)GlcNAc
# How it was run: as §1
# [3] = target: Fuc(a1-2)[Gal(a1-3)]Gal(b1-4)Glc
# How it was run: as §1
# [4] = target: Fuc(a1-2)[Gal(a1-3)]Gal(b1-4)GlcNAc
# How it was run: as §1
# [5] = target: Fuc(a1-2)[Gal(a1-3)]Gal(b1-4)GlcNAc(b1-2)Man(a1-3)[Fuc(a1-2)[Gal(a1-3)]Gal(b1-4)GlcNAc(b1-2)Man(a1-6)]Man(b1-4)GlcNAc(b1-4)GlcNAc
# How it was run: as §1
# [6] = target: Fuc(a1-2)[GalNAc(a1-3)]Gal(b1-3)GalNAc(a1-3)[Fuc(a1-2)]Gal(b1-4)GlcNAc
# How it was run: as §1
# Fuc(a1-4)GlcNAc = target: Fuc(a1-4)GlcNAc
# How it was run: as §1
# Gal(a1-3)Gal(b1-3)GlcNAc = target: Gal(a1-3)Gal(b1-3)GlcNAc
# How it was run: as §1
# Gal(a1-6)Glc = target: Gal(a1-6)Glc
# How it was run: as §1
# [7] = target: Gal(b1-3)Gal(b1-4)GlcNAc(b1-2)Man(a1-3)[Gal(b1-3)Gal(b1-4)GlcNAc(b1-2)Man(a1-6)]Man(b1-4)GlcNAc(b1-4)GlcNAc
# How it was run: as §1
# Gal(b1-4)GlcNAc = target: Gal(b1-4)GlcNAc
# How it was run: as §1
# [8] = target: Gal(b1-4)GlcNAc(b1-2)Man(a1-3)Man(b1-4)GlcNAc(b1-4)GlcNAc
# How it was run: as §1
# [9] = target: Gal(b1-4)GlcNAc(b1-2)Man(a1-3)[Man(a1-6)]Man(b1-4)GlcNAc(b1-4)GlcNAc
# How it was run: as §1
# [10] = target: Gal(b1-4)GlcNAc(b1-3)Gal(b1-4)GlcNAc(b1-3)Gal(b1-4)GlcNAc
# How it was run: as §1
# [11] = target: Gal(b1-4)GlcNAc(b1-3)GalNAc
# How it was run: as §1
# [12] = target: Gal(b1-4)GlcNAc(b1-3)[GlcNAc(b1-6)]Gal(b1-4)GlcNAc
# How it was run: as §1
# Gal3S(b1-4)GlcNAc6S = target: Gal3S(b1-4)GlcNAc6S
# How it was run: as §1
# Gal6S(b1-4)GlcNAc6S = target: Gal6S(b1-4)GlcNAc6S
# How it was run: as §1
# [13] = target: GlcNAc(a1-4)Gal(b1-4)GlcNAc(b1-3)Gal(b1-4)GlcNAc(b1-3)Gal(b1-4)GlcNAc
# How it was run: as §1
# GlcNAc(b1-4)GlcNAc = target: GlcNAc(b1-4)GlcNAc
# How it was run: as §1
# [14] = target: Kdn(a2-3)Gal(b1-4)[Fuc(a1-3)]GlcNAc
# How it was run: as §1
# [15] = target: Man(a1-2)Man(a1-2)Man(a1-3)Man
# How it was run: as §1
# [16] = target: Man(a1-2)Man(a1-2)Man(a1-6)[Man(a1-3)]Man
# How it was run: as §1
# Man(a1-2)Man(a1-3)Man = target: Man(a1-2)Man(a1-3)Man
# How it was run: as §1
# [17] = target: Man(a1-2)Man(a1-3)[Man(a1-2)Man(a1-6)]Man(a1-6)[Man(a1-2)Man(a1-2)Man(a1-3)]Man(b1-4)GlcNAc(b1-4)GlcNAc
# How it was run: as §1
# [18] = target: Neu5Ac(a2-3)Gal(b1-3)[Fuc(a1-4)]GlcNAc(b1-3)Gal(b1-4)[Fuc(a1-3)]GlcNAc
# How it was run: as §1
# [19] = target: Neu5Ac(a2-3)Gal(b1-4)[Fuc(a1-3)]GlcNAc6S
# How it was run: as §1
# [20] = target: Neu5Ac(a2-6)Gal(b1-4)GlcNAc(b1-2)Man(a1-6)[Man(a1-3)]Man(b1-4)GlcNAc(b1-4)GlcNAc
# How it was run: as §1
# [21] = target: Neu5Ac(a2-6)Gal(b1-4)GlcNAc(b1-3)Gal(b1-4)GlcNAc(b1-3)Gal(b1-4)GlcNAc
# How it was run: as §1
binder,measurement,setting,value
"Gal 3 (Homo sapiens), P17931 (protein) MADNFSLHDALSGSGNPNPQGWPGAWGNQPAGAGGYPGASYPGAYPGQAPPGAYPGQAPPGAYHGAPGAYPGAPAPGVYPGPPSGPGAYPSSGQPSAPGAYPATGPYGAPAGPLIVPYNLPLPGGVVPRMLITILGTVKPNANRIQLDFQRGNDVAFHFNPRFNENNRRVIVCNTKLDNNWGREERQSVFPFESGKPFKIQVLVEPDHFKVAVNDAHLLQYNHRVKKLNEISKLGISGDIDLTSASYTMI",glycan array binding signal (z-score),Fuc(a1-2)Gal(b1-4)GlcNAc,0.166
same,glycan array binding signal (z-score),[1],3.36
same,glycan array binding signal (z-score),[2],9.93
same,glycan array binding signal (z-score),[3],2.81
same,glycan array binding signal (z-score),[4],3.94
same,glycan array binding signal (z-score),[5],10.3
same,glycan array binding signal (z-score),[6],-0.199
same,glycan array binding signal (z-score),Fuc(a1-4)GlcNAc,-0.12
same,glycan array binding signal (z-score),Gal(a1-3)Gal(b1-3)GlcNAc,-0.087
same,glycan array binding signal (z-score),Gal(a1-6)Glc,-0.188
same,glycan array binding signal (z-score),[7],10.2
same,glycan array binding signal (z-score),Gal(b1-4)GlcNAc,-0.196
same,glycan array binding signal (z-score),[8],-0.083
same,glycan array binding signal (z-score),[9],-0.181
same,glycan array binding signal (z-score),[10],3.5
same,glycan array binding signal (z-score),[11],-0.187
same,glycan array binding signal (z-score),[12],0.13
same,glycan array binding signal (z-score),Gal3S(b1-4)GlcNAc6S,0.851
same,glycan array binding signal (z-score),Gal6S(b1-4)GlcNAc6S,-0.192
same,glycan array binding signal (z-score),[13],2.23
same,glycan array binding signal (z-score),GlcNAc(b1-4)GlcNAc,-0.132
same,glycan array binding signal (z-score),[14],-0.201
same,glycan array binding signal (z-score),[15],-0.186
same,glycan array binding signal (z-score),[16],-0.177
same,glycan array binding signal (z-score),Man(a1-2)Man(a1-3)Man,-0.199
same,glycan array binding signal (z-score),[17],-0.15
same,glycan array binding signal (z-score),[18],-0.2
same,glycan array binding signal (z-score),[19],-0.188
same,glycan array binding signal (z-score),[20],-0.197
same,glycan array binding signal (z-score),[21],1.65
